The record followed here is PubChem BioAssay.

Active and inactive are the calls of the source.

Experiment [1] deals with PRMT1 (protein arginine N-methyltransferase 1). As to the kind of experiment: small molecules binding arginine methyltransferase PRMT1 – biochemical, small-molecule microarray, 635 nm fluorescence, primary screen (AID 1088).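 Also: binding of Prmt1 protein to compounds spotted on small-molecule microarray slides.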 Conditions: higher = more signal.
The nature of experiment [2]: growth effects on S. cerevisiae YJM789 – YJM789 clinical isolate, OD600, 24 h, basal, primary screen (AID 1089).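 Also: growth of clinical yeast isolate S. cerevisiae YJM 789 seeded 1000 cells per well; test concentration not given here.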 To be noted: higher = more signal, called active from +8 up or from −8 down.
A short description of experiment [3]: S. pombe growth modifiers, basal conditions – strain 972, OD600, 24 h, no modulator, primary screen (AID 1090).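 Also: basal condition with compound alone and no growth modifier present; test concentration not given here.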 To be noted: S. pombe 972 growth, higher = more signal, called active from +8 up or from −8 down.
Experiment [4] in a line: budding yeast growth modifiers under rapamycin – strain BY4716, OD600, 96 h, primary screen (AID 1091). Also: test concentration not given here. To be noted: S. cerevisiae BY4716 + rapamycin, higher = more signal, called active from +8 up or from −8 down.
Experiment [5] deals with Torsin-1A-interacting protein 2 (Homo sapiens) (UniProt Q8NFQ8). As to the kind of experiment: small molecules binding lysate-expressed LULL1 – cell lysate, human LULL1 lysate, 635/667 nm fluorescence, primary screen (AID 1092).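 Also: probe is lysate of COS7 cells overexpressing human LULL1; score merges per-feature 667 nm fluorescence with signal-to-noise.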 Conditions: small-molecule microarray, hLULL1 lysate binding, 635 nm fluorescence; higher = more signal.
Chain of Torsin-1A-interacting protein 2 (Homo sapiens) (Q8NFQ8 whole entry, looked up): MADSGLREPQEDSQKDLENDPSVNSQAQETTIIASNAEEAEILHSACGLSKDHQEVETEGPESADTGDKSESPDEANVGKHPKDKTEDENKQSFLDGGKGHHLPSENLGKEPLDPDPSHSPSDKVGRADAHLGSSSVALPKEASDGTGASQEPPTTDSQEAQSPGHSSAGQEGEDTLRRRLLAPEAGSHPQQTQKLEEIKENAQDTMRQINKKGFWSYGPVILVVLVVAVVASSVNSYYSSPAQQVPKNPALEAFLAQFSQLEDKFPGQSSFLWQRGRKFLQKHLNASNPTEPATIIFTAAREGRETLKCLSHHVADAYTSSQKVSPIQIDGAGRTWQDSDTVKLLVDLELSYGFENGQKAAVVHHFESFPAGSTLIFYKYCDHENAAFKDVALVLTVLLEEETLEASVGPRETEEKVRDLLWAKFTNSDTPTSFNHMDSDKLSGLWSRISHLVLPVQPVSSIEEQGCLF
Experiment [6] can be described thus: optical density change of DRC41 E. coli – strain DRC41, OD650, 24 h, E. coli filamentation project, primary screen (AID 1093).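 Also: MC1000 strain lacking acrAB efflux and sulA so SOS filamentation is blocked; test concentration not given here.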 To be noted: E. coli DRC41 growth, higher = more signal, called active from +8 up or from −8 down.
A short description of experiment [7]: probe aLefty2 binding to arrayed compounds – biochemical, biotinylated probe, 635/667 nm fluorescence, primary screen (AID 1094).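 Also: score merges spot fluorescence near 667 nm with spot signal-to-noise ratio.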 To be noted: small-molecule microarray, higher = more signal.
Experiment [8] deals with Noggin (protein binding on small-molecule microarray). Description: small molecules binding Noggin protein – biochemical, 635/667 nm fluorescence, primary screen (AID 1095).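 Also: score merges 667 nm feature fluorescence with signal to noise over triplicate slides.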 Conditions: 635 nm fluorescence, higher = more signal.
For experiment [9], the target named is Neurogenic locus notch homolog protein 3 (Homo sapiens) (UniProt Q9UM47). As to the kind of experiment: small molecules binding NOTCH3 protein – biochemical, 635/667 nm fluorescence, primary screen (AID 1096). To be noted: small-molecule microarray, 635 nm fluorescence, higher = more signal.
Chain of Neurogenic locus notch homolog protein 3 (Homo sapiens) (Q9UM47 whole entry, looked up): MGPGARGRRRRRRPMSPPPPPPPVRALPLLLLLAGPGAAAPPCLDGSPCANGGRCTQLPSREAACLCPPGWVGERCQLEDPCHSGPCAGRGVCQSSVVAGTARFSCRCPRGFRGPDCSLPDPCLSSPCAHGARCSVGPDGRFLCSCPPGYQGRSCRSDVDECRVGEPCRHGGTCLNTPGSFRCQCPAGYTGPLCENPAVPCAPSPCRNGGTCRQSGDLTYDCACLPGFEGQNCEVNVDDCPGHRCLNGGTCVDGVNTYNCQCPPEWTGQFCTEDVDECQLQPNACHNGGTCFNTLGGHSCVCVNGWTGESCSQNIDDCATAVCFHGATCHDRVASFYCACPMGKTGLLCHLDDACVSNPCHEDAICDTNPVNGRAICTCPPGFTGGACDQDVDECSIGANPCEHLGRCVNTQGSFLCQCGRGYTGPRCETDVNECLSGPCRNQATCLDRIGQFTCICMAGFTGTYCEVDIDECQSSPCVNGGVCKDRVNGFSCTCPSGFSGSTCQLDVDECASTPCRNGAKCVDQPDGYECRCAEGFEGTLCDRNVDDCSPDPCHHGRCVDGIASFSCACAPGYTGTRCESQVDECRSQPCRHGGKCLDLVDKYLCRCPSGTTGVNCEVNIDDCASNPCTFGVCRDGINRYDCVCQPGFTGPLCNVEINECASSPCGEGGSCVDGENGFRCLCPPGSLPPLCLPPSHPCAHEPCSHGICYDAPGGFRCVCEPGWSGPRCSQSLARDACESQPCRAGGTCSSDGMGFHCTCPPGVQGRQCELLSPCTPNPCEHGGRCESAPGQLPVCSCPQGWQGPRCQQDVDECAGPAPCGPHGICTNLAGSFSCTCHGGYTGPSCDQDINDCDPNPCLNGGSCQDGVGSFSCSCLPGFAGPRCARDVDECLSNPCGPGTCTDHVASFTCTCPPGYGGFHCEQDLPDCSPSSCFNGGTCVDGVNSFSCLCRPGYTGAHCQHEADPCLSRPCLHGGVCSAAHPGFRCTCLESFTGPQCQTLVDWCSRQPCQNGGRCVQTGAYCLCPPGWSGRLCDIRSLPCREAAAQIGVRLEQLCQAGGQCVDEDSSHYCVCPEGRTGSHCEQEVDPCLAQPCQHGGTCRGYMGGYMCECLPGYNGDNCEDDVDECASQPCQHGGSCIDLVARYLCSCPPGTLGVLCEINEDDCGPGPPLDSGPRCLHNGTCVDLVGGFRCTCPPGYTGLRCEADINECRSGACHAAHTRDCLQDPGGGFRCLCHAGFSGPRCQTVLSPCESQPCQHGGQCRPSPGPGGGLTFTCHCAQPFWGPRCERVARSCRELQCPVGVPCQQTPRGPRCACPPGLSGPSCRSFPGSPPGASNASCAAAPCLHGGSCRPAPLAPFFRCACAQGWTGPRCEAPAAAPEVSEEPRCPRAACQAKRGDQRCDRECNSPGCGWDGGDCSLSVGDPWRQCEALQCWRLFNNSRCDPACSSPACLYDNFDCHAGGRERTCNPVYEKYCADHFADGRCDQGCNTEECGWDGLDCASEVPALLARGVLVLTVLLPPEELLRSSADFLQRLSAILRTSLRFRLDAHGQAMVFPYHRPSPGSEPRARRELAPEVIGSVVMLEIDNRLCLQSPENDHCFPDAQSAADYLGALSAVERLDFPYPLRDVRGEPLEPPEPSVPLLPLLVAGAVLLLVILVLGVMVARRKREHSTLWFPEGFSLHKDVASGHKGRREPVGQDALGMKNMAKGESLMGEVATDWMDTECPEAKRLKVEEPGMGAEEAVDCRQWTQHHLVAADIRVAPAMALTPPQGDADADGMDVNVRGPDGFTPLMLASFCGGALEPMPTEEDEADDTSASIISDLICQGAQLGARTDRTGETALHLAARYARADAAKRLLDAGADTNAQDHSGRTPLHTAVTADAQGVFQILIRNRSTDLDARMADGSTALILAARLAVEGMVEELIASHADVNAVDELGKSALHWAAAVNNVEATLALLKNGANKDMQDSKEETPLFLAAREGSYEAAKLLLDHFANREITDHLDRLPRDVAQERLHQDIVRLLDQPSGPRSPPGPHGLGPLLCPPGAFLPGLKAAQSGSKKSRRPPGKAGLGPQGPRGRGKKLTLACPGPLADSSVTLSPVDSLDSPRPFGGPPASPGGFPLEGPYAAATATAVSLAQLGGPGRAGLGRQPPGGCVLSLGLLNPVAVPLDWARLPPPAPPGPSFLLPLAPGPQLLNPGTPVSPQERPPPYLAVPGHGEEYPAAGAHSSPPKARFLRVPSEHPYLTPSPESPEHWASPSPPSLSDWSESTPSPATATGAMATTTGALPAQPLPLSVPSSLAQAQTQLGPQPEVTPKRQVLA
Experiment [10] in a line: probe aEGFR binding to arrayed compounds – biochemical, biotinylated probe, 635/667 nm fluorescence, primary screen (AID 1097).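 Also: probe is a biotinylated anti-EGFR antibody binding compounds printed on slides; score combines fluorescence near 667 nm and signal to noise of each spot.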 To be noted: small-molecule microarray, higher = more signal.

As for `C[C@H]1ON(c2ccccc2)[C@@H](c2ccccc2)[C@@H]1C(=O)N1C(=O)OC[C@@H]1c1ccccc1`, the composite z-score was 0.648 in [1]; 0.352 in [5]; -0.159 in [7]; 0.743 in [8]; 0.848 in [9]; -0.0409 in experiment [10]. Besides, the z-score in experiment [2] was 0.386 (inactive); in [3] it was -0.0839 (inactive); in experiment [4], -0.299 (inactive); in experiment [6], -0.0337 (inactive).
For `NC(=O)NCC#Cc1ccc2c(c1)[C@]1(C(=O)N2)[C@H](c2ccc(OCCO)cc2)N2[C@H](c3ccccc3)[C@H](c3ccccc3)OC(=O)[C@H]2[C@@H]1C(=O)N1CCN(c2ncccn2)CC1`, the composite z-score in experiment [1] was 1.34; in experiment [5] it was 1.6; in [7] it was -0.0933; in experiment [8] it was 1.63; in [9], 0.772; in [10], -0.15. The z-score was 1.77 (inactive) in [2], 0.494 (inactive) in experiment [3], 4.43 (inactive) in experiment [4] and 1.31 (inactive) in experiment [6].
Consider `NC(=O)[C@@H]1[C@H]2C(=O)O[C@H](c3ccccc3)[C@H](c3ccccc3)N2[C@H](c2ccccc2OCCO)[C@@]12C(=O)Nc1ccc(C#CCCO)cc12`, for which the composite z-score was -0.155 in experiment [1]; 0.417 in [5]; -0.143 in experiment [7]; -0.209 in experiment [8]; -0.196 in experiment [9]; -0.131 in [10]. Moreover, the z-score in experiment [2] is 0.566 (inactive); in experiment [3] it was -0.145 (inactive); in experiment [4], 2.38 (inactive); in [6], 0.973 (inactive).
In the case of `COC(=O)C(CC#Cc1ccc2c(c1)[C@]1(C(=O)N2)[C@H](c2ccccc2OCCO)N2[C@H](c3ccccc3)[C@H](c3ccccc3)OC(=O)[C@H]2[C@@H]1C(=O)Nc1nc2ccccc2s1)C(=O)OC`, the composite z-score in [1] was 1.52; in [5], 2.93; in experiment [7] it was -0.0699; in experiment [8] it was 1.24; in experiment [9] it was 1.15; in experiment [10], -0.0688. The z-score in [2] was 2.11 (inactive); in experiment [3], 1.03 (inactive); in [4], 1.36 (inactive); in experiment [6], -0.724 (inactive).
With `C=CC[C@]1(C(=O)N2CCOCC2)N=C(c2ccc(OCCCO)cc2)O[C@H]1c1ccccc1CN=[N+]=[N-]`, the composite z-score in experiment [1] is 1.53; in experiment [5], 3.49; in experiment [7], 0.0503; in experiment [8], 1.57; in experiment [9], 1.05; in experiment [10], -0.0111. The z-score in experiment [2] is -0.819 (inactive); in experiment [3], -1.63 (inactive); in experiment [4] it was -0.119 (inactive); in [6], 0.191 (inactive).
As to `CCC[C@@H]1C[C@@]1(CCC)[C@@H](NC(=O)c1ccco1)c1ccc(Cl)cc1`, the composite z-score in experiment [1] is -1.25; in experiment [5] it was -0.825; in experiment [7], -0.149; in experiment [8], -0.174; in experiment [9] it was -0.625; in experiment [10] it was -0.165. Further, the z-score in [2] was 0.349 (inactive); in [3], -0.0896 (inactive); in experiment [4], 0.194 (inactive); in [6], -1.1 (inactive).
On to `O=C1NC(=O)C2C1C=CC(C(O)c1ccc(-c3ccccc3)s1)N2Nc1ccccn1` (stereo not given), for which the composite z-score in experiment [1] was 0.189; in [5] it was 1.76; in [7] it was 0.129; in experiment [8] it was -0.0414; in experiment [9] it was 0.418; in experiment [10], -0.0085. Moreover, the z-score in experiment [2] was -0.3 (inactive); in [3] it was 1.01 (inactive); in experiment [4] it was 0.499 (inactive); in experiment [6], 0.0076 (inactive).
For `COCCOC(=O)N1C(=O)[C@@]2(c3cc(C#CCCO)ccc31)[C@H](c1ccc(OCCO)cc1)N1[C@H](c3ccccc3)[C@H](c3ccccc3)OC(=O)[C@H]1[C@@H]2C(=O)N1CCc2cc(OC)c(OC)cc2C1`, the composite z-score came out at 1.55 in experiment [1]; 2.48 in [5]; 0.022 in experiment [7]; 1.05 in [8]; 1.13 in [9]; 0.0365 in experiment [10]. For the same molecule, the z-score in experiment [2] is 2.59 (inactive); in experiment [3], 1.28 (inactive); in [4], 4.19 (inactive); in [6], 0.37 (inactive).
Turning to `CC(C)N1C(=O)c2ccccc2[C@](C)(C(=O)O)[C@@H]1c1ccc(CO)cc1`, the composite z-score was -0.0681 in experiment [1]; 1.32 in [5]; -0.0395 in [7]; -0.615 in experiment [8]; -0.356 in experiment [9]; -0.256 in [10]. In addition, the z-score in [2] was -0.0219 (inactive); in experiment [3] it was -0.751 (inactive); in experiment [4] it was -1.16 (inactive); in [6], -0.156 (inactive).
Regarding `COc1ccc([Si](C)(C)[C@@H]2[C@@H](CC(=O)N(CCO)Cc3ccccc3)O[C@]3(C(=O)N(Cc4ccc(N5CCOC5=O)cc4)c4ccccc43)[C@H]2C)cc1`, the composite z-score is 1.44 in [1]; 2.13 in experiment [5]; -0.0887 in experiment [7]; 0.806 in experiment [8]; 0.643 in [9]; -0.0343 in experiment [10]. Further, the z-score was -0.677 (inactive) in experiment [2], 0.303 (inactive) in experiment [3], 2.92 (inactive) in experiment [4] and -0.249 (inactive) in experiment [6].
As to `CC(C)N1CC=CC23O[C@@H]4C=CCOC(=O)[C@@H]4[C@H]2C(=O)N(CCCCCCO)[C@@H]3C1=O` (stereo not given in full), the composite z-score is 0.0483 in experiment [1]; 3.29 in experiment [5]; -0.315 in experiment [7]; -0.627 in experiment [8]; -0.478 in experiment [9]; -0.2 in [10]. The z-score is -0.976 (inactive) in [2], -0.174 (inactive) in experiment [3], -1.41 (inactive) in [4] and 0.76 (inactive) in experiment [6].
With `C[C@H]1NC(=O)C([C@@H](C)OCc2ccccc2)NC(=O)[C@@]23C(=O)N[C@@H](Cc4ccccc4)C2[C@H](C)[C@@]2(C)O[C@H]2C3/C=C/CC/C=C/CNC1=O` (stereo not given in full), the composite z-score is -0.1 in experiment [1]; -0.147 in experiment [5]; -0.016 in experiment [7]; 0.598 in experiment [8]; -0.0089 in experiment [9]; 0.0143 in experiment [10]. Further, the z-score is 0.607 (inactive) in experiment [2], -0.657 (inactive) in experiment [3], 0.261 (inactive) in experiment [4] and 2.13 (inactive) in [6].
In the case of `O=C1O[C@H](c2ccccc2)[C@H](c2ccccc2)N2[C@H]1[C@@H](C(=O)N1CCN(c3ncccn3)CC1)[C@]1(C(=O)Nc3ccc(C#CCCO)cc31)[C@H]2c1ccc(OCCO)cc1`, the composite z-score in [1] was found to be 1.54; in [5], 3.13; in experiment [7] it was 0.152; in experiment [8] it was 1.47; in experiment [9], 1.1; in [10], 0.155. In addition, the z-score in experiment [2] was 0.987 (inactive); in experiment [3] it was 1.14 (inactive); in [4] it was 4.15 (inactive); in [6], 0.132 (inactive).
Regarding `CN1C(=O)C2C=CC(C(O)c3ccc(F)cc3)N(N3CCCCC3)C2C1=O` (stereo not given), the composite z-score was 1.07 in experiment [1]; 2.78 in experiment [5]; 0.682 in experiment [7]; -0.513 in [8]; 0.721 in [9]; 0.204 in experiment [10]. Further, the z-score in [2] was 1.15 (inactive); in experiment [3] it was 1.27 (inactive); in [4], 2.06 (inactive); in experiment [6], -1.17 (inactive).
